# Measurements from PubChem BioAssay (NCATS).
# Values joined by “and” are separate entries in the source; they are usually repeats but may differ in a detail not shown here. Equal values may be shown once. Values without a mark were called inactive. Records with an inconclusive call do not appear. Entries that show only a call come without a potency. Active and inactive are the calls of the source. Unless noted, the call rests on the fitted dose curve; in most records, active means well fitted curve in the direction sought with a large enough effect; inconclusive means small, poorly fitted or top-dose-only effect, or another doubt; inactive means no such curve, though single readings can be large; an effect the other way counts as inactive or inconclusive.
# Tests used:
# [1] = biological target: ATP-dependent 6-phosphofructokinase (Trypanosoma brucei brucei) (UniProt O15648); experiment: qHTS Assay to Find Inhibitors of T. brucei phosphofructokinase: hit validation (AID 492961);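 further: luminescence reports ADP formed as PFK phosphorylates fructose-6-phosphate with ATP; series mostly up to about 51 µM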
# In short: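 Inhibition of parasite PFK is measured as reduced ADP formation, quantified via luciferase after ATP depletion. Assay used 0.1 mM ATP, 0.5 mM F6P, 1.25 nM enzyme, 45 min incubation.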
# [2] = biological target: Ubiquitin carboxyl-terminal hydrolase 1 (Homo sapiens) (UniProt O94782); experiment: Inhibitors of USP1/UAF1: Pilot qHTS (AID 504865); further: nearly all actives have a fitted effect of over 35% in size; further: potency means the concentration at half of the fitted maximal effect
# In short: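 Enzyme-free wells gave the negative control, while test wells held 1nM USP1/UAF1 preincubated with compound for 15 min at room temperature. Ub-Rho at 150nM final started the reaction, and fluorescence at 480/540 nm was recorded kinetically.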
# [3] = biological target: DNA dC->dU-editing enzyme APOBEC-3G (Homo sapiens) (UniProt Q9HC16); experiment: qHTS for inhibitors of Vif-A3G interactions: Validation (AID 588379)
# In short: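 Yellow fluorescence (Ex 488, Em 500-530) of Vif-coexpressing HeLa A3G-eYFP cells, scanned by Acumen cytometer, reports blocked A3G degradation. Cells plated at 700/well overnight at 37 deg C before compound addition, then a further overnight compound incubation at 37 deg C.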
# [4] = qHTS for Inhibitors of Plasmodium falciparum (DD2) proliferation (AID 504314);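 further: parasite DNA measured by SYBR Green fluorescence after red cell lysis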
# Excerpt: Plasmodium falciparum is a virulent malarial parasite that kills 1-2 million people worldwide each year. Malaria not only inflicts tremendous suffering and morbidity on the human population, but has dramatically influenced the course of civilization with profound sociological and economic implications (Shah, S. 2010). Transmitted by mosquitoes, the sporozoite form of the parasite enters the blood stream to infect hepatocytes, where they become merozoites that infect red blood cells (erythrocytes). Within erythrocytes, merozoites begin a […] cycle of growth and division, after which the parasite is released to infect new red blood cells. Gametocytes, which form within erythrocytes as well, circulate in the bloodstream and are ingested by the mosquito, thereby completing the life cycle (see CDC website). To profile malarial lines for differential chemical responses and to identify inhibitors of malarial growth, an assay that measures P. falciparum growth and replication within erythrocytes was employed. […] Because mature erythrocytes lack DNA, only Plasmodium-derived DNA is detected. […]
# Bennett TN, Paguio, M., Gligorijevic, B., Seudieu, C., Kosar, A. D., Davidson, E., and Roepe, P. D. Novel, rapid, and inexpensive cell-based quantification of antimalarial drug efficacy Antimicrobial Agents Chemother. […]
# [5] = qHTS for Inhibitors of Plasmodium falciparum (GB4) proliferation (AID 504315); further: nearly all actives have a fitted effect of over 50% in size
# In short: (§1)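 Parasite growth measured as SYBR Green DNA fluorescence (ex 485, em 535 nm) after overnight lysis following 72 h culture at 37 °C, 0.3% parasitemia, 2.5% hematocrit. Values normalized against DMSO and 0.29 uM artemisinin controls, with plate-stack correction.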
# [6] = qHTS for Inhibitors of Plasmodium falciparum (7G8) proliferation (AID 504316); further: series mostly up to about 6.7 µM; nearly all actives have a fitted effect of over 65% in size
# In short: as §1
# [7] = qHTS for Inhibitors of Plasmodium falciparum (CP250) proliferation (AID 504320)
# In short: as §1
# [8] = biological target: Thyrotropin-releasing hormone receptor (Homo sapiens) (UniProt P34981); experiment: qHTS for Small Molecule Agonists and Allosteric Enhancers of Human TRH Receptor: Validation Screen for Agonists (AID 493127;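 active means calcium activation more than 3 SD above the typical response in the agonist read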;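 further: intracellular calcium rise by fluo-8 fluorescence before TRH EC20 addition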); conditions: TRH receptor agonist cell assay; at 2 µM; active compounds read high
# In short: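 Compound-evoked intracellular calcium release in fluo-8-loaded TRHR cells, read kinetically on FDSS (Ex 480/Em 530, 1 s/cycle) after 23 nL pintool transfer. Agonist phase preceded 10 nM TRH EC20 addition.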
# [9] = biological target: Galactokinase (Homo sapiens) (UniProt P51570); experiment: qHTS Validation Assay for Inhibitors of Human Galactokinase (GALK) (AID 493189)
# In short: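 Enzyme activity is inferred from ATP consumption: human GALK phosphorylates galactose (100 uM) using 35 uM ATP for 1 h at room temperature, and luciferase-based Kinase-Glo Plus reports unconsumed ATP.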
# [10] = Validation screen for small molecules that induce DNA re-replication in SW480 colon adenocarcinoma cells (AID 504364)
# In short: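 Image-based DNA content read-out: Hoechst stain 40 min, total nuclear fluorescence intensity (ex 405 nm, em 500-530 nm) after 48 h compound exposure of 250 SW480 cells/well at 37 C, 5% CO2, versus DMSO vehicle.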
# Chain of ATP-dependent 6-phosphofructokinase (Trypanosoma brucei brucei) (O15648 whole entry, looked up): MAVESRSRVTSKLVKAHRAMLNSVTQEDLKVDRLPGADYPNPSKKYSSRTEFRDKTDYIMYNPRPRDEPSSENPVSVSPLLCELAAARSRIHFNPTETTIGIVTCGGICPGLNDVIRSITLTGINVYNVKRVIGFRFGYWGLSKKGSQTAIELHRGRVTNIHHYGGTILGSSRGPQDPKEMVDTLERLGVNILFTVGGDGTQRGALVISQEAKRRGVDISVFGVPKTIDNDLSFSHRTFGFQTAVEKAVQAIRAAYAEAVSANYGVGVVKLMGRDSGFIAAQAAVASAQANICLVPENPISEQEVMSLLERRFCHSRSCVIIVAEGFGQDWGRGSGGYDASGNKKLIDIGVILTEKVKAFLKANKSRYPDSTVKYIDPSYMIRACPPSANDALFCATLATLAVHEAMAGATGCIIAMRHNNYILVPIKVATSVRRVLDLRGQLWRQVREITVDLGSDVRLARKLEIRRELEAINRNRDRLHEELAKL
# Chain of DNA dC->dU-editing enzyme APOBEC-3G (Homo sapiens) (Q9HC16 whole entry, looked up): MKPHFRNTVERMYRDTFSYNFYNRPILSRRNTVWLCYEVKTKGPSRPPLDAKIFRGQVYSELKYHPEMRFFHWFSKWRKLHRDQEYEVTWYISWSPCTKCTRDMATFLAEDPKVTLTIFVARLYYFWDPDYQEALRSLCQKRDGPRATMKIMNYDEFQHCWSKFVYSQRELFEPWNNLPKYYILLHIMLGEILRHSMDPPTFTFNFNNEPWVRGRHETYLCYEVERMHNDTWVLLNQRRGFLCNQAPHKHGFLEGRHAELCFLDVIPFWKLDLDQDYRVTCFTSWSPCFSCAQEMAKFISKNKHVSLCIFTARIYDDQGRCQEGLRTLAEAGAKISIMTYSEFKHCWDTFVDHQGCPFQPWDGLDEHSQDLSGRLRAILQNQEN
# Chain of Ubiquitin carboxyl-terminal hydrolase 1 (Homo sapiens) (O94782 whole entry, looked up): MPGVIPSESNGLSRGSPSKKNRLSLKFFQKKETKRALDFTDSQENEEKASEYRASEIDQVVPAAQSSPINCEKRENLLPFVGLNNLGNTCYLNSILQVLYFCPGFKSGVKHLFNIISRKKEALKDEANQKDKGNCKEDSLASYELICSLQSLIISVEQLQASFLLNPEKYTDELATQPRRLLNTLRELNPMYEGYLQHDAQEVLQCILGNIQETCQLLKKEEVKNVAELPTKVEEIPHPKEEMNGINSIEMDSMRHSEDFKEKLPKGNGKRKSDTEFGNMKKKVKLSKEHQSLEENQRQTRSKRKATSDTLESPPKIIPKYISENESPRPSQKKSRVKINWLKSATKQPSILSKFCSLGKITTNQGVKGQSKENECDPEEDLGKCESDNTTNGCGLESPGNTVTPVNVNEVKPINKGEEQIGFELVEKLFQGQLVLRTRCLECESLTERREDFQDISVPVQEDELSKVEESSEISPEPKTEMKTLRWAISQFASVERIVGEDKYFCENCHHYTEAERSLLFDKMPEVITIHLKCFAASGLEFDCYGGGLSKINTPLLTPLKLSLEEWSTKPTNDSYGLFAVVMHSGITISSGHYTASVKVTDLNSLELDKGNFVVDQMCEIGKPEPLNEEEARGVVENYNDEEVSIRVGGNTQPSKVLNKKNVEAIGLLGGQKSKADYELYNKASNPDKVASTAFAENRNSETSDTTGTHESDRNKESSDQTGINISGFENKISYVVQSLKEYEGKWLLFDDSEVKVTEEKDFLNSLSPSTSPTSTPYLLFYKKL
# Chain of Thyrotropin-releasing hormone receptor (Homo sapiens) (P34981 whole entry, looked up): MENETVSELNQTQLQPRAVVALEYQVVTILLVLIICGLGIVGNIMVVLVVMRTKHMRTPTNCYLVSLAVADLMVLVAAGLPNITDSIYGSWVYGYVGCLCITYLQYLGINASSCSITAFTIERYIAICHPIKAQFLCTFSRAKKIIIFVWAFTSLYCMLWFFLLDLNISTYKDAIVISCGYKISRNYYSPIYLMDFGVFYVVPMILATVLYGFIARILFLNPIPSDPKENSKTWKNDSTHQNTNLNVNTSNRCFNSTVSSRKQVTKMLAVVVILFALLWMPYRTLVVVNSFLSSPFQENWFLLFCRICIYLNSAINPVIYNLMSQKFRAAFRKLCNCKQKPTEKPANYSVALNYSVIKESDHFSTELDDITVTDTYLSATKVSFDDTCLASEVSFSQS
# Chain of Galactokinase (Homo sapiens) (P51570 whole entry, looked up): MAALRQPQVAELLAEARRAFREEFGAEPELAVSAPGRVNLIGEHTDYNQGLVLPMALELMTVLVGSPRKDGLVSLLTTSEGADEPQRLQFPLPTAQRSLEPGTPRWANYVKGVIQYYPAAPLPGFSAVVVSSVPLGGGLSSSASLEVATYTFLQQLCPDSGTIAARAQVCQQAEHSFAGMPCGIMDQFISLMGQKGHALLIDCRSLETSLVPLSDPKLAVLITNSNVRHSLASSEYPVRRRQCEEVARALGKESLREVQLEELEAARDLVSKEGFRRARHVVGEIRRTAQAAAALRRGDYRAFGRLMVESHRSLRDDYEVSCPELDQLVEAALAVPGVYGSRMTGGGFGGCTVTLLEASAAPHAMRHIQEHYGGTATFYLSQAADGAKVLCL
structure (smiles),measurement,setting,value
NC(=O)[C@H]1O[C@@H](O)[C@H](O)[C@@H](O)[C@@H]1O,Potency,[1],inactive
same,Potency,[2],inactive
O=S(=O)(O)CC(S)CS (stereo not drawn),Potency,[2],inactive
C[C@H]1O[C@@H](O[C@H]2[C@@H](O)C[C@H](O[C@H]3[C@@H](O)C[C@H](O[C@H]4CC[C@@]5(C)[C@H](CC[C@@H]6[C@@H]5C[C@@H](O)[C@]5(C)[C@@H](C7=CC(=O)OC7)CC[C@]65O)C4)O[C@@H]3C)O[C@@H]2C)C[C@H](O)[C@@H]1O,Potency,[1],inactive
same,Potency,[2],inactive
same,outcome,[3],inactive
NC(=O)CC[C@@H]1NC(=O)[C@H](Cc2ccccc2)NC(=O)[C@H](Cc2ccc(O)cc2)NC(=O)[C@@H](N)CSSC[C@@H](C(=O)N2CCC[C@H]2C(=O)N[C@@H](CCCN=C(N)N)C(=O)NCC(N)=O)NC(=O)[C@H](CC(N)=O)NC1=O,Potency,[2],inactive
O=C(O)Cc1nn(Cc2ccc(Br)cc2F)c(=O)c2ccccc12,Potency,[1],inactive
same,Potency,[2],inactive
same,outcome,[3],inactive
CC(=O)NCCCS(=O)(=O)O,Potency,[1],inactive
same,Potency,[2],inactive
COc1ccccc1N1CCN(CCCC(=O)c2ccc(F)cc2)CC1,Potency,[2],inactive
C#C[C@]1(O)CC[C@@H]2[C@H]3CCC4=CC(=O)CC[C@H]4[C@H]3C(=C)C[C@@]21CC,Potency,[1],inactive
same,Potency,[2],inactive
CC(C)OC(=O)Nc1ccc2nc(-c3cscn3)[nH]c2c1,Potency,[1],inactive
same,Potency,[2],inactive
Cc1cc(-c2ccc(N=Nc3ccc4c(S(=O)(=O)O)cc(S(=O)(=O)O)c(N)c4c3O)c(C)c2)ccc1N=Nc1ccc2c(S(=O)(=O)O)cc(S(=O)(=O)O)c(N)c2c1O,Potency,[2],11.2 µM (active) and 25.1 µM (active)
same,outcome,[3],inactive
O=P(O)(O)CP(=O)(O)O,Potency,[2],inactive
NC(=S)N=Nc1ccc(NN=C(N)N)cc1,Potency,[2],44.7 µM (active)
Cc1c(O)c(=O)ccn1C,outcome,[4],inactive
same,outcome,[5],inactive
same,outcome,[6],inactive
same,outcome,[7],inactive
COc1ccc(C[C@H](C)NC[C@@H](O)c2ccc(O)c(NC=O)c2)cc1,Potency,[1],inactive
same,Potency,[2],inactive
same,outcome,[3],inactive
NC(N)=NCC1COc2ccccc2O1 (stereo not drawn),Potency,[2],inactive
c1ccc(-n2cnnn2)cc1,Potency,[2],inactive
CC(CN(C)C)CN1c2ccccc2Sc2ccc(C(F)(F)F)cc21 (stereo not drawn),Potency,[2],inactive
N=C(N)n1cccn1,Potency,[2],inactive
O=C(O)COc1ccc(CCNS(=O)(=O)c2ccccc2)s1,Potency,[1],inactive
same,Potency,[2],inactive
N[C@H](CC(=O)O)C(=O)O,Potency,[1],inactive
same,Potency,[2],inactive
same,outcome,[3],inactive
CN(C)c1ccc(C(=C2C=CC(=[N+](C)C)C=C2)c2c(O)c(S(=O)(=O)[O-])cc3cc(S(=O)(=O)O)ccc23)cc1,Potency,[2],56.2 µM (active)
CCN(CC)CCOc1ccccc1OC,Potency,[1],inactive
same,Potency,[2],inactive
O=C1c2ccccc2C(=O)c2c1ccc(O)c2O,Potency,[1],inactive
same,outcome,[3],inactive
O=C(O)[C@H]1CN(C/C=C/P(=O)(O)O)CCN1,Potency,[1],inactive
same,Potency,[2],inactive
COc1cc(S(C)=O)ccc1-c1nc2ncccc2[nH]1 (stereo not drawn),Potency,[2],inactive
Oc1cccc(O)c1O,Potency,[2],inactive
O=C(O)C1=C(CSc2nnnn2CS(=O)(=O)O)CS[C@@H]2[C@H](NC(=O)[C@H](O)c3ccccc3)C(=O)N12,Potency,[2],inactive
Cn1cc(NC(=O)c2cc(NC(=O)c3cc(NC=O)cn3C)cn2C)cc1C(=O)NCCC(=N)N,Potency,[2],inactive
O=C(NCCNCC(O)COc1ccc(O)cc1)N1CCOCC1 (stereo not drawn),activation,[8],1%
same,outcome,[9],inactive
same,outcome,[10],inactive
same,Potency,[2],inactive
CCOC(=S)SSC(=S)OCC,Potency,[2],inactive
O[C@@H]([C@H](O)[C@H](O)CBr)[C@H](O)CBr,Potency,[2],inactive
COc1ccc(-c2noc(CC(=O)O)c2-c2ccc(OC)cc2)cc1,Potency,[2],inactive
O.O.O.O.O.O.O.O=S(=O)([O-])[O-].[Co+2],Potency,[2],inactive
COc1cc(NCCCC(C)N)c2ncccc2c1 (stereo not drawn),Potency,[2],11.2 µM (active)
CN(CCO)CC(O)Cn1cnc2c1c(=O)n(C)c(=O)n2C (stereo not drawn) (tested in a mixture with another compound),Potency,[2],inactive
